We go through 51 molecules from PubChem BioAssay AID1645856 (Buhrlage Lab, Dana-Farber Cancer Institute and Novartis …, 2021).

As usually defined, the inhibition is the change of the read-out against control, counted positive when it falls.

The campaign covered roughly 47,000 compounds. About 510 (1.1%) were called active. No stated cut-off is given here; in the data, active means inhibition above about 30%; inactive means the rest. This excerpt belongs to a sample that is enriched for actives.

Ubiquitin carboxyl-terminal hydrolase 10 (Homo sapiens), sequence (Q14694 whole entry, looked up): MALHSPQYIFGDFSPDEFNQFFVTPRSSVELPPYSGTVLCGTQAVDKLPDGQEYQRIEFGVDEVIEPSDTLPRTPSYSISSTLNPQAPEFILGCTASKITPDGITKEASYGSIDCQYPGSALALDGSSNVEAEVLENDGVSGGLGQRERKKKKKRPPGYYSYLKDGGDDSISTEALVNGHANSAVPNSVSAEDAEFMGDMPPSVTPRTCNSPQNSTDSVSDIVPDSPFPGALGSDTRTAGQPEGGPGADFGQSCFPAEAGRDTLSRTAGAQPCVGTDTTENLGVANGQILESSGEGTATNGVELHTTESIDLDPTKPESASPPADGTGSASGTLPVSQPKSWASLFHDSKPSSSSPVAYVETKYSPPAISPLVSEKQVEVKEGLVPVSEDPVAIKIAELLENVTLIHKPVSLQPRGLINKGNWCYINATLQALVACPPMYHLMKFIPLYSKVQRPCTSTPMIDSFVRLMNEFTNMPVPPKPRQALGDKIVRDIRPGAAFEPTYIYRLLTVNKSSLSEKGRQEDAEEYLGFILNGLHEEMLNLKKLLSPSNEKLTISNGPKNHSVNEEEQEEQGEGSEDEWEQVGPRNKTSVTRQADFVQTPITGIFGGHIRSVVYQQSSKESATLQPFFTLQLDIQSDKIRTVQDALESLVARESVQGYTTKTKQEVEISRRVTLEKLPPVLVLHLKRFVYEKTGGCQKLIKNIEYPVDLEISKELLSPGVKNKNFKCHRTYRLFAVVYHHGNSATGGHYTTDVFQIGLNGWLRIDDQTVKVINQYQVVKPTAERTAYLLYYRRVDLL

This test has as its target Ubiquitin carboxyl-terminal hydrolase 10 (Homo sapiens) (UniProt Q14694). The test is described as follows: blocks human USP10 ubiquitin-rhodamine cleavage (AID 1645856). Conditions: purified USP10, Ub-rhodamine fluorescence, 60 min; at 20 µM; active compounds read high.
As to `Cc1ccc(CC(=O)N2CCN(C(=O)c3cc(-c4ccccn4)n[nH]3)CC2)cc1`, the inhibition is -1.22% (inactive).
As for `COc1cccc(O[C@@H]2C[C@@H](NC(=O)c3ncoc3C)[C@H](O)[C@H]2O)c1`, the figure is -1.35% (inactive).
As for `CC(C)Cn1cnc2nc(CSc3ccccc3NC(=O)Nc3ccccc3)cc(=O)n21`, the figure is 2.5% (inactive); as for `CC(C)CN1C[C@@]23CN(C(=O)NCCc4ccc(F)cc4)C[C@@H](C[C@@H]2S1(=O)=O)O3`, 3.62% (inactive); as for `CC1=C(C(=O)OCCOc2ccccc2)C(c2ccccc2OC(C)C)NC(=O)N1` (stereo unspecified), 5.16% (inactive).
As for `Cc1noc(C)c1C1CCCN1C(=O)c1c(F)cccc1F` (stereo unspecified), the inhibition is 2.21% (inactive).
With `COc1cccc(C(O)c2ncc(-c3ccc4ccccc4c3)[nH]2)c1` (stereo unspecified) the figure was -5.14% (inactive).
Regarding `CCN(CC)C(=O)CC[C@H]1CNC(=O)[C@@H]2[C@@H](CCN2CC2CC2)N1C`, the inhibition was -0.533% (inactive).
As for `Cc1ncccc1Oc1nccnc1C1CCNCC1`, the inhibition was 0.116% (inactive).
With `CN1CC(=O)N(C2CCCNC2)Cc2c(NC3CCc4ccccc43)ncnc21` (stereo unspecified), the inhibition was -1.83% (inactive).
Turning to `N#Cc1ccc(NC(=O)Nc2cccn(Cc3ccccc3F)c2=O)cc1`, the inhibition was 42.6% (active).
As for `CC(C)N1CCN(S(=O)(=O)c2cc(-c3nnc(C4CC4)o3)co2)CC1`, the figure is -5.2% (inactive); as for `COc1ccc(NS(=O)(=O)c2cc(NC(=O)/C=C/c3cccc(OC)c3)ccc2OC)cc1`, 0.326% (inactive).
As for `O=C(NCc1ccco1)N1CCC2(CC1)Nc1ccccc1-n1cccc12`, the figure is 0.0863% (inactive).
As to `Clc1cc2nc(N3CCN(c4ccccn4)CC3)c3nncn3c2cc1Cl`, the inhibition was -8.09% (inactive).
With `Cc1nn(-c2ccc(F)cc2)c(C)c1S(=O)(=O)NC1CC1` the figure was -2.46% (inactive).
Take `CN1c2ccccc2O[C@@H]2CC[C@@H](NC(=O)Cn3cccn3)[C@@H](O)[C@@H]21`: the inhibition is 0.781% (inactive).
With `CN1Cc2cccc(C(=O)N(C)c3nc4c(s3)CCc3occc3-4)c2C1=O` the figure was -0.411% (inactive); with `CCc1noc(-c2ccnc(-n3ncc(C(=O)N4CCC(C)CC4)c3C)c2)n1`, -0.304% (inactive); with `O=C1CCCC2=C1C(c1ccc(C(=O)O)cc1)n1ncc(C(=O)Nc3ccc(F)cc3)c1N2` (stereo unspecified), -5.67% (inactive).
`CC(=O)Nc1sc2c(c1C(c1cccc(F)c1)N1CCN(CCO)CC1)CCCC2` (stereo unspecified): the inhibition was -5.42% (inactive).
With `CCOc1nccnc1N1CCC(N(C)S(=O)(=O)C2CC2)C1` (stereo unspecified) the figure was 1.55% (inactive); with `CC1CCN(C(=O)C2CCN(C(=O)c3ccc4c(c3)nnn4C3CCCC3)CC2)CC1`, -0.291% (inactive).
Consider `O=C(NCC1CCCCC1)C1CCN(C2=NS(=O)(=O)c3ccccc32)CC1`, for which the inhibition was -1.45% (inactive).
As for `COCCCn1c(C(=O)NCC(=O)OC(C)C)cc2c(=O)n3cccc(C)c3nc21`, the figure is 3.16% (inactive).
As for `O=C(c1ccccc1Cl)N(c1ccccn1)c1ccccn1`, the figure is -2.33% (inactive); as for `Cc1nn(CCC(=O)Nc2ccc(C#N)cc2)c(C)c1S(=O)(=O)N1CCOCC1`, 7.2% (inactive).
Take `O=C(NCc1cccnc1N1CCCCC1)c1nc2n(n1)-c1ccccc1S(=O)(=O)N2`: the inhibition was 17.3% (inactive).
Consider `O=C(Nc1cccc(Cl)c1)N(Cc1ccccc1)CC1CC=CCC1` (stereo unspecified), for which the inhibition was 16.3% (inactive).
Turning to `C=C1CCC2[C@](C)(CCC[C@]2(C)C(=O)OC)[C@H]1CCc1ccoc1C[N+](C)(C)Cc1ccccc1` (stereo partly specified), the inhibition was -1.66% (inactive).
With `COc1ccccc1CN1CCC2(CC1)NC(=O)C(CC(C)C)NC2=O` (stereo unspecified) the figure was 0.757% (inactive); with `COc1ccc(-c2cc(C(=O)NCCCN3CCCC3=O)c3ccccc3n2)cc1OC`, -3.65% (inactive); with `Cc1ccc(NC(=O)COC(=O)C2CC(=O)N(c3cccc(C)c3C)C2)cc1` (stereo unspecified), -7.32% (inactive).
As to `COc1ccc(C(=O)N(c2ccccn2)c2ccccn2)cc1OC`, the inhibition is -0.245% (inactive).
As for `O=C(Cn1cccc(-c2nc(-c3ccccc3)no2)c1=O)Nc1ccccc1F`, the figure is -5.7% (inactive); as for `CC1(C)Cc2c(c(-c3ccco3)nc3sc4c(SCCCc5ccccc5)ncnc4c23)CO1`, 58.4% (active); as for `O=C1NCCCn2cc(S(=O)(=O)NCc3ccc4c(c3)OCO4)cc21`, -0.173% (inactive).
As for `Cn1c(C2CCN(C(=O)Nc3ccc4c(c3)CCC4)C2)nc2cccnc21` (stereo unspecified), the figure is -0.116% (inactive); as for `CC(C)C(NS(=O)(=O)c1ccc(Cl)cc1)C(=O)OCC(=O)C12CC3CC(CC(C3)C1)C2` (stereo unspecified), 3.82% (inactive); as for `O=C(c1ccccn1)N1CCC(c2nc3ccccc3cc2C(=O)N2CCCC2)CC1`, -0.709% (inactive).
`Cc1c(-c2nnc(-c3ccccn3)o2)nnn1-c1ccccc1Cl`: the inhibition was 1.56% (inactive).
Turning to `CC(C)c1ccc(NC(=O)C[n+]2cc(-c3ccc(F)cc3)n3c2CCC3)cc1`, the inhibition was 0.686% (inactive).
As for `CCOC(=O)C1CCN(C(c2cccnc2)c2c(NC(C)=O)sc3c2CCCC3)CC1` (stereo unspecified), the figure is -3.05% (inactive); as for `CC(NC(=O)c1nc2n(n1)-c1ccccc1S(=O)(=O)N2)c1cc2ccccc2o1` (stereo unspecified), 36.5% (active); as for `CC(c1ccncc1)n1nccc1NC(=O)c1cccnc1Sc1ccccc1` (stereo unspecified), -7.87% (inactive).
With `Cc1ccc2[nH]c(=O)c(CN(CC3COCCO3)C(=O)Nc3ccccc3C)cc2c1` (stereo unspecified) the figure was -0.00505% (inactive); with `CCC(C(=O)NC1CCCC1)N(C(=O)Cn1nnc(-c2ccc(C)cc2)n1)c1cccc(O)c1` (stereo unspecified), 1.22% (inactive); with `CCc1nc2cc(N3CCC(C(=O)N4CCN(CC)CC4)CC3)cnc2nc1CC`, -3.73% (inactive).
As for `CC(C)Cc1cc(-c2nn3c(-c4ccccc4Cl)nnc3s2)n[nH]1`, the inhibition was 13.8% (inactive).
As for `N#Cc1ccccc1Cn1c(=O)n(CCCC(=O)NCc2ccc(F)cc2)c(=O)c2ccccc21`, the figure is 34% (active); as for `CN(c1ccc(F)cc1)c1ccc2ccc(C(=O)N3CCCC(O)C3)cn12` (stereo unspecified), -11.2% (inactive).
